Results reported in PubChem BioAssay (NCI).
Compounds without any hit were thinned out: in the full panel of roughly 83,000, 20% have a hit.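 For each line, cells grew in 96-well plates with the test compound present at a single concentration for 48 hours.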 A number with no mark means an inactive call. Calls of active or inactive are those of the source. Rule for the calls: active = growth percent below 10; inactive = the rest.

These compounds were tested on UACC-62 melanoma (assay: NCI-60 one-dose screen, 48 h (100 = growth as untreated, 0 = no growth, -100 = all killed)). Conditions: 10 µM unless noted.

With COc1ccc2c(CCCCC(c3ccccc3)c3ccccc3)c3[n+](cc2c1OC)CCc1cc2c(cc1-3)OCO2 the growth was -63.6% (active).
In the case of CCN1CCN(c2cc(C)nc(N(CCCNc3ccnc4cc(Cl)ccc34)Cc3ccc4c(c3)OCO4)n2)CC1, the growth is reported as -47.8% (active).
With Nc1c2c(c(O)c3c1=C(CO)C=N3)=NCCS2 the growth was -79.9% (active).
C=CC(=O)N(C)[C@H]1C[C@H]2OC(C)(C1OC)n1c3ccccc3c3c4c(c5c6ccccc6n2c5c31)C(=O)NC4 (stereo partly drawn) was tested, and the growth was -28.1% (active).
With Cc1cc2c(-c3nc4ccccn4c3Nc3cccc4ccccc34)c(O)c(O)cc2c(O)c1-c1c(C)cc2c(-c3nc4ccccn4c3Nc3cccc4ccccc34)c(O)c(O)cc2c1O the growth was 1.11% (active).
With Oc1ccc(/C=N/Nc2nnc(N/N=C/c3ccc(O)cc3O)c3ccccc23)c(O)c1 the growth was -94.8% (active).
CC(=O)OCCC/C(=C\c1ccc2ccccc2c1)[N+](=O)[O-] was tested, and the growth was -75.5% (active).
For CCCCCCCC(=O)SCC/C=C/[C@@H]1CC(=O)NCc2cccc(n2)C2=N[C@@](C)(CS2)C(=O)N[C@@H](C(C)C)C(=O)N1, the growth was 0.721% (active).
In the case of COC(=O)C1=C(C(=O)OC)C23C=C(C)C1C2=C(C)C1(CC1)[C@@](C)(O)C3=O (stereo partly drawn), the growth is reported as -45.2% (active).

Compared with O=C(Nc1ccc(C(=O)Nc2ccc(C3=NCCCN3)cc2)cc1)Nc1ccc(C2=NCCCN2)cc1, O=C(Nc1ccc(C2=NCCCN2)cc1)c1ccc(C(=O)Nc2ccc(C3=NCCCN3)cc2)nc1 is higher in growth: 82.7% for the first, 99.5% for the second.

Compared with CCOC(=O)C1=C(C)N=C2Sc3cc(OC(F)(F)F)ccc3N2[C@H]1c1ccccn1, [2H]C1([2H])[C@H](C)O[C@H](C)C([2H])([2H])N1c1ccc(NC(=O)c2cccc(-c3ccc(OC(F)(F)F)cc3)c2C)cn1 is higher in growth: 28.3% for the first, 52.8% for the second.

Compared with C[C@@H](C[C@H](CCO)c1cc(C(F)(F)F)cc(C(F)(F)F)c1)c1ccc2ccccc2c1, COc1ccc(OC)c(NC2=C(SCCc3ccccc3)C(=O)c3ccccc3C2=O)c1 is lower in growth: 90.4% for the first, 62.1% for the second.

Going from CN(N)c1nc2sc3c(c2c(=O)[nH]1)CCCC3 to NC(=O)c1n[nH]n2c1nc(=O)c1c3c(sc12)CCCC3, the growth falls from 110% to 103%.

Compared with Cc1cc(N(CCNc2ccnc3cc(Cl)ccc23)Cc2ccc3c(c2)OCO3)nc(N2CCN(C)CC2)n1, Cc1cc(N(CCNc2ccnc3cc(Cl)ccc23)Cc2ccc3c(c2)OCO3)nc(N2CCCC2)n1 is lower in growth: 33.7% for the first, 18.2% for the second.

Going from C[N+](C)(CCOC(c1ccccc1)c1ccccc1)CC(=O)OCc1ccccc1 to CCN1/C(=C/C=C/c2n(-c3ccccc3)c3ccc(-c4nc5ccccc5s4)cc3[n+]2CC)N(c2ccccc2)c2ccc(-c3nc4ccccc4s3)cc21, the growth falls from 104% to 30.5%.

Compared with CC1(/C=N/NC(N)=S)NC(=O)NC1=O (stereo not drawn), CCC1(/C=N/NC(N)=S)NC(=O)NC1=O (stereo not drawn) is higher in growth: 95.6% for the first, 104% for the second.

First: N#Cc1cc2[nH]c3ccc(OC(F)(F)F)cc3c2oc1=O
Second: CCOC(=O)C1=C(C)NC(=O)NC1c1cc(=O)oc2ccc(C)cc12 (stereo not drawn)
The growth of the first is lower: 88.9% for the first, 99% for the second.

Going from COc1ccc2c(c1OC)C(=O)O[C@@H]2[C@H]1c2c(c(C#CC#Cc3ccc(F)c(F)c3)c3c(c2OC)OCO3)CCN1C to COc1ccc2c(CCc3ccc(Cl)cc3)c3[n+](cc2c1OC)CCc1cc2c(cc1-3)OCO2, the growth falls from 69.5% to 30.1%.

Going from CC(C)C1CCC(C)C(C2(C#N)C(N)=NC(N)=C2C#N)C1=O (stereo not drawn) to COC(=O)CC[C@@H](C)[C@H]1CC[C@H]2C3CC[C@@H]4C[C@@H]5CC[C@]4(C)[C@@]3(O5)[C@H](Br)[C@@H](Br)[C@]12C (stereo partly drawn), the growth falls from 102% to 86.3%.

Going from N#CC1(C#N)C(c2cccs2)NC(c2cccs2)C1(C#N)C#N (stereo not drawn) to O=C1CC(c2ccc(Cl)cc2)c2ncn(-c3cccc(Cl)c3)c2N1 (stereo not drawn), the growth falls from 101% to 33.9%.

Going from CC1CCC(n2cnc3c(Cl)ncnc32)O1 (stereo not drawn) to CCOC(=O)Sc1ncnc2nc[nH]c12, the growth falls from 104% to 16%.

First: CCc1ccc(/C=C/c2ccc(O)c3ncccc23)[n+](C)c1
Second: Cc1ccc(NC(=O)NC(=O)CSc2nc3ccccc3nc2C)cc1
The growth of the first is lower: 35.7% for the first, 52.5% for the second.

First: COC(=O)c1[nH]cnc1/N=N/N(C)CCO
Second: COc1cc2c3c(c1)nc(C)n3CCC2
The growth of the first is higher: 101% for the first, 100% for the second.

First: COc1cc(-c2cc(-c3ccc(Nc4ccnc5cc(Cl)ccc45)cc3)nc(N3CCOCC3)n2)cc(OC)c1OC
Second: CC(=O)C(C(C)=O)C(c1ccccc1)C(C(C)=O)C(C)=O
The growth of the first is lower: 70.1% for the first, 98.2% for the second.

What follows are compounds tested on LOX IMVI melanoma in the same assay as above. Conditions: 10 µM unless noted.

With COc1ccc2c(CCCCC(c3ccccc3)c3ccccc3)c3[n+](cc2c1OC)CCc1cc2c(cc1-3)OCO2 the growth was -100% (active).
For CCN1CCN(c2cc(C)nc(N(CCCNc3ccnc4cc(Cl)ccc34)Cc3ccc4c(c3)OCO4)n2)CC1, the growth was -75% (active).
For Nc1c2c(c(O)c3c1=C(CO)C=N3)=NCCS2, the growth was -89.5% (active).
With Cc1cc(N(CCNc2ccnc3cc(Cl)ccc23)Cc2ccc3c(c2)OCO3)nc(N2CCN(C)CC2)n1 the growth was -71.8% (active).
For C=CC(=O)N(C)[C@H]1C[C@H]2OC(C)(C1OC)n1c3ccccc3c3c4c(c5c6ccccc6n2c5c31)C(=O)NC4 (stereo partly drawn), the growth was -55.6% (active).
With Cc1cc2c(-c3nc4ccccn4c3Nc3cccc4ccccc34)c(O)c(O)cc2c(O)c1-c1c(C)cc2c(-c3nc4ccccn4c3Nc3cccc4ccccc34)c(O)c(O)cc2c1O the growth was 9.84% (active).
For Oc1ccc(/C=N/Nc2nnc(N/N=C/c3ccc(O)cc3O)c3ccccc23)c(O)c1, the growth was -51.4% (active).
For CCN1/C(=C/C=C/c2n(-c3ccccc3)c3ccc(-c4nc5ccccc5s4)cc3[n+]2CC)N(c2ccccc2)c2ccc(-c3nc4ccccc4s3)cc21, the growth was 1.77% (active).
In the case of CC(=O)OCCC/C(=C\c1ccc2ccccc2c1)[N+](=O)[O-], the growth is reported as -83.3% (active).
COc1cc(-c2cc(-c3ccc(Nc4ccnc5cc(Cl)ccc45)cc3)nc(N3CCOCC3)n2)cc(OC)c1OC was tested, and the growth was 4.79% (active).
In the case of CCOC(=O)Sc1ncnc2nc[nH]c12, the growth is reported as 7.98% (active).
For CCCCCCCC(=O)SCC/C=C/[C@@H]1CC(=O)NCc2cccc(n2)C2=N[C@@](C)(CS2)C(=O)N[C@@H](C(C)C)C(=O)N1, the growth was -1.52% (active).
Cc1cc(N(CCNc2ccnc3cc(Cl)ccc23)Cc2ccc3c(c2)OCO3)nc(N2CCCC2)n1 was tested, and the growth was -80.9% (active).
In the case of COC(=O)C1=C(C(=O)OC)C23C=C(C)C1C2=C(C)C1(CC1)[C@@](C)(O)C3=O (stereo partly drawn), the growth is reported as -14.3% (active).

First: O=C(Nc1ccc(C(=O)Nc2ccc(C3=NCCCN3)cc2)cc1)Nc1ccc(C2=NCCCN2)cc1
Second: O=C(Nc1ccc(C2=NCCCN2)cc1)c1ccc(C(=O)Nc2ccc(C3=NCCCN3)cc2)nc1
The growth of the first is lower: 85.8% for the first, 105% for the second.

Compared with CCOC(=O)C1=C(C)N=C2Sc3cc(OC(F)(F)F)ccc3N2[C@H]1c1ccccn1, [2H]C1([2H])[C@H](C)O[C@H](C)C([2H])([2H])N1c1ccc(NC(=O)c2cccc(-c3ccc(OC(F)(F)F)cc3)c2C)cn1 is higher in growth: 32.9% for the first, 68.4% for the second.

Going from C[C@@H](C[C@H](CCO)c1cc(C(F)(F)F)cc(C(F)(F)F)c1)c1ccc2ccccc2c1 to COc1ccc(OC)c(NC2=C(SCCc3ccccc3)C(=O)c3ccccc3C2=O)c1, the growth falls from 87.3% to 66.4%.

Going from CN(N)c1nc2sc3c(c2c(=O)[nH]1)CCCC3 to NC(=O)c1n[nH]n2c1nc(=O)c1c3c(sc12)CCCC3, the growth falls from 102% to 99.3%.

Compared with C[N+](C)(CCOC(c1ccccc1)c1ccccc1)CC(=O)OCc1ccccc1, Cc1ccc(NC(=O)NC(=O)CSc2nc3ccccc3nc2C)cc1 is lower in growth: 101% for the first, 58.8% for the second.

Going from CC1(/C=N/NC(N)=S)NC(=O)NC1=O (stereo not drawn) to CCC1(/C=N/NC(N)=S)NC(=O)NC1=O (stereo not drawn), the growth rises from 101% to 102%.

Compared with N#Cc1cc2[nH]c3ccc(OC(F)(F)F)cc3c2oc1=O, CCOC(=O)C1=C(C)NC(=O)NC1c1cc(=O)oc2ccc(C)cc12 (stereo not drawn) is higher in growth: 74.5% for the first, 97.5% for the second.

First: COc1ccc2c(c1OC)C(=O)O[C@@H]2[C@H]1c2c(c(C#CC#Cc3ccc(F)c(F)c3)c3c(c2OC)OCO3)CCN1C
Second: COc1ccc2c(CCc3ccc(Cl)cc3)c3[n+](cc2c1OC)CCc1cc2c(cc1-3)OCO2
The growth of the first is higher: 90.9% for the first, 50.9% for the second.

First: CC(C)C1CCC(C)C(C2(C#N)C(N)=NC(N)=C2C#N)C1=O (stereo not drawn)
Second: COC(=O)CC[C@@H](C)[C@H]1CC[C@H]2C3CC[C@@H]4C[C@@H]5CC[C@]4(C)[C@@]3(O5)[C@H](Br)[C@@H](Br)[C@]12C (stereo partly drawn)
The growth of the first is lower: 92.5% for the first, 97.1% for the second.

First: N#CC1(C#N)C(c2cccs2)NC(c2cccs2)C1(C#N)C#N (stereo not drawn)
Second: O=C1CC(c2ccc(Cl)cc2)c2ncn(-c3cccc(Cl)c3)c2N1 (stereo not drawn)
The growth of the first is higher: 93.9% for the first, 47.5% for the second.

Compared with CC1CCC(n2cnc3c(Cl)ncnc32)O1 (stereo not drawn), COc1cc2c3c(c1)nc(C)n3CCC2 is higher in growth: 87.1% for the first, 92.7% for the second.

First: CCc1ccc(/C=C/c2ccc(O)c3ncccc23)[n+](C)c1
Second: COC(=O)c1[nH]cnc1/N=N/N(C)CCO
The growth of the first is lower: 55.6% for the first, 101% for the second.

For CC(=O)C(C(C)=O)C(c1ccccc1)C(C(C)=O)C(C)=O, the growth was 94.4%.
